Reference: the supplement of paper PMC6555819

Tested on: FXR:RXRa (NR concentration 270 nM, RXRa partner concentration 90 nM)
Assay: PBM binding z-score (relative to random genomic background probes); higher = stronger binding; sequences stand for … in GC…GCGATTGACAGCGTAGAATGAAGG
Summary of the method: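 Each nuclear receptor dimer, without ligand, was incubated for 1 h on custom Agilent 4×180K protein-binding microarrays. Binding was detected with antibodies against each partner (one per run), and scanned fluorescence was regression-normalized. The binding z-scores are referenced to random human genomic background probes.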

Row | Sequence | PBM binding z-score
1 | GCTTGGAGATCAAGGTTAAGAAAGACTAAGCTAA | 0.0543
2 | CCGAGTAGGTTATGGGGCATCCAGGCAACGGTGA | 0.103
3 | CCTTACGGGTCACGAGGTTATAGCACGACGAGCG | 6.74
4 | CCTCCTGGGCCAAAGGTCATTGATTCCAATGCTC | 4.65
5 | GATACCGGGTCAGCTAGAGGCCAGAGTATGGAAA | 2.65
6 | AGAACGAGGGCACGCTGAGTTGACAGCAGAGTAG | 0.953
7 | CGAATTAGGTCAGAACAGGACAGTGAAGGATGAT | 1.56
8 | CGAACTAGGTCATCGACAGGACAGTGAATAGTAA | 3.83
9 | ATCGAAAGGTCGAGGTGGGTATAGAGAAAGGGAA | 4.46
10 | TAGCCTAGGTCAGATCGGGCCACTATACGCTATA | 2.45
11 | ACTCGGAGGACAAAGGTCAGACCTACGCCAGTGA | 4.44
12 | AGACCGAGGGCAATGAGTTGATAGCACGGGTGGC | -0.192
13 | TGAACGAGGTTAAAGATCAGGGAACGTGGCGTCG | 2.87
14 | CCTAGTTAGTCAGGAGGTCACACACCGGATATGA | 3.41
15 | CAAACTAGGTCACGAAAGGTCCAAGTCGAATGAC | 4.78
16 | CAACCAAGGTGAACAAGGTCGTTGATTACTATTC | 1.58
17 | AGAATGACGTTACCAAAGATCAGGGAAACGCTTG | -0.187
18 | GCTGCTAGTTCAGGTTGGTCAGCTAACGGGTACG | -0.234
19 | ACTCGGAGGACCAAGGTCAGAGCTACGCCAGTGA | 1.21
20 | TAGCCTAGGTCATTCACGGGCCAGTATAGAAAGC | 4.64

Row | Sequence | PBM binding z-score
21 | TAGCCTAGGTCATGCAGGGGCCAGTATAGAAAGC | 3.95
22 | TCGAGTAGGATACCAATGGGGCATTCAGCTTTCT | -0.594
23 | TCCTATAGGTAAACAGGTGAAAGTCCGTAAGTTA | 0.613
24 | GCGACTGGGGCATCAGCCGGTTACCATAACTTAA | -0.764
25 | CCTAGCAGGCCAATCTGCGTCACTCAAGGCTTGA | -0.461
26 | CGAACTAGGTCAAGGGCAGTGAATCTCCGCACGC | 3.56
27 | ACTCGCAGGACAAAGGTCAGAGCTACGCCAGTGA | 3.77
28 | GATACACGGTCAGCTAGAGGCCAGAGTATGGAAA | -0.145
29 | CCTAGCAGGCCCATCTGGGTCACTCAAGGCTTGA | 0.338
30 | ATCTCTAGGTAAAAGTTCAGTGGATCCCGAGGAT | 1.06
31 | TCTTGTAGATCAAAGGTTATGAAAGCCGAAGCCT | 1.67
32 | CGTCCAAGGTCATAGGAGGTCCGTGAAGACAGAT | 7.45
33 | CCGACTGGGGCAAGGTTAGCATAACGCACAGCCA | -0.312
34 | CGTCAAAGTTCAACTAAGGTAACGGAAAGCACGC | 6.73
35 | AACACAGGGTCACTAGGCCAGAGTAGGTACGAAT | 6.27
36 | GCTTGTAGATCAAGATTAAGAAAGACTAAGCTAA | -0.857
37 | GCATAGAGGTAATACAAGGTGAAAGTCCGATTGT | 1.25
38 | AGTCAAGGTTCACTAGGTAACGTAAGATTCAGCT | 3.03
39 | TCTTGTAGATCAATAGAGGTTAAGAATGTGCGCT | 0.658
40 | CCTATTAGTTGACCATAAGGGCTACCGAAGCTCG | 0.118
